Gli-Sufu antag – Gli-Sufu pathway antagonism. inhibition, % at 5 µM. 0.74% of 340,000 active. Sufu-KO-LIGHT fibroblasts, Gli luciferase reporter luminescence. AID 588413;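 active = inhibition above about 55%, limit read from the data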;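 note: 0% = DMSO-treated cells and 100% = wells with medium but no cells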
NCOA3 inh – inhibits human SRC3 coactivator. HEK293 GAL4-SRC3 luciferase reporter, luminescence. 0.17% of 360,000 active. inhibition, % at 3.6 µM. AID 588352. Q9Y6Q9;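 active = inhibition above a per-campaign cutoff, the mean of all compounds plus 3 SD, cut at about 60% in these data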;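 note: 0% = DMSO-treated cells and 100% = gossypol-treated cells at 36 µM; higher means less SRC3-driven luciferase light from the GAL4 reporter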
Shn3 inh set2 – reduces Shn3 3'UTR luciferase signal in osteoblasts. Clone20 osteoblast Shn3 3'UTR firefly luciferase, 24 h. inhibition, % at 12.5 µM. 0.52% of 360,000 active;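 active = mean inhibition of at least 75% with every replicate also reaching 75%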;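 note: 0% = median of neutral control wells and 100% = pilot-screen positive control compound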
NR5A2 inv ag – inverse agonists of human LRH-1 (NR5A2). HEK293T StAR-luciferase reporter, LRH-1 transfected, 24 h. 0.13% of 360,000 active. AID 602396. inhibition, % at 3.6 µM. O00482;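 active = inhibition above the mean inhibition of all tested compounds plus 3 SD, cut at about 73% in these data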;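 note: 0% = DMSO wells and 100% = reporter-only cells lacking LRH-1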
Target sequence (O00482 whole entry, looked up): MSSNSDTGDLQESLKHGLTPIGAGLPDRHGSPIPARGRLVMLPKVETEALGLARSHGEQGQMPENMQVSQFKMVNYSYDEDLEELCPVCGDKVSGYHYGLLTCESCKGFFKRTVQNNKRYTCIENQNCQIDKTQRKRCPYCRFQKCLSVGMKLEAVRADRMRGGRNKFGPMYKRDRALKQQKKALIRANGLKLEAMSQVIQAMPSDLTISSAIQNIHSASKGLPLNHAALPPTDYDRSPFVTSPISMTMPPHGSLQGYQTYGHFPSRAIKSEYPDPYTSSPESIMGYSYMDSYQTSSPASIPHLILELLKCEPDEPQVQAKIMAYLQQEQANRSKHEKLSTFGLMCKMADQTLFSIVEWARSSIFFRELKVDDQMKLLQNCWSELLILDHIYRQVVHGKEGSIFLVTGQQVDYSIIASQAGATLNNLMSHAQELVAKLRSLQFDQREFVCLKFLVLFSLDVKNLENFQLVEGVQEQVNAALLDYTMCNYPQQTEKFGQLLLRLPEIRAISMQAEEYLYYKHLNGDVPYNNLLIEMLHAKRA
NCOA1 inh – human NCOA1 inhibition | Q15788 | 0.12% of 360,000 active | inhibition, % at 3.6 µM | HEK293 GAL4-SRC1 luciferase reporter, luminescence;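 active = inhibition above the campaign mean plus 3 SD, with each screening campaign given its own cutoff, cut at about 60% in these data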;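 note: 0% = DMSO treated cells and 100% = gossypol at 36 µM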
NCOA2 inhibitor – inhibits human steroid receptor coactivator 2; HEK293 GAL4-SRC2 luciferase reporter, luminescence; inhibition, % at 9 µM; 0.17% of 370,000 active;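 active = inhibition above the mean inhibition of all tested compounds plus 3 SD, set per campaign, cut at about 52% in these data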;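 note: 0% = DMSO treated cells and 100% = cells given Gossypol at 36 µM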
* hit, by the source's call; / = not tested or not shown. A selection: hits, their analogues and other compounds. The true share with any hit is near 1.1%.

SMILES	Gli-Sufu antag	NCOA3 inh	Shn3 inh set2	NR5A2 inv ag	NCOA1 inh	NCOA2 inhibitor
C/C(=N\NC(=O)c1ccc(F)cc1)c1ccccn1	12.1	-43.1	89.0*	-33.8	-26.9	7.3
COc1cc(OC)c2c(-c3cccc(-c4sccc4C(C)=O)c3)cc(=O)oc2c1	67.1*	18.1	13.4	-10.7	-29.5	16.7
CSc1nnc(NC(=O)c2nc(S(=O)(=O)Cc3ccccc3F)ncc2Cl)s1	5.1	-34.8	96.3*	-9.1	-57.5	31.6
Cc1ccc(N/C(N)=N/c2nc(C)cc(N3CCCCC3)n2)c(C)c1	84.5*	25.3	96.3*	20.3	9.2	11.0
CCOC(=O)c1c(C)n(C)c2ccc(O)c(CN3CCC(C)CC3)c12	2.9	9.1	30.1	6.6	1.7	/
CN1/C(=C/C=N/NC(=O)c2ccc([N+](=O)[O-])cc2)C(C)(C)c2ccccc21	11.4	1.7	-52.8	-29.0	1.2	6.5
CCN1/C(=C/c2ccc3cc(C)ccc3[n+]2CC)Sc2ccc3sccc3c21	86.6*	38.7	93.0*	14.4	30.7	/
CCOC(=O)c1cccc(NC(=O)CN(C)S(=O)(=O)c2ccc(Cl)s2)c1	/	/	/	/	/	0.1
C/C(=N\NC(=O)c1cc2ccccc2cc1O)c1ccccn1	89.7*	-18.2	97.3*	-8.7	-41.5	-5.2
Cc1ccc(C(=O)Cn2nnc(-c3ccccc3)n2)cc1	-4.0	-8.0	6.5	6.9	-17.3	-19.1
CC1(C)CC(=O)N(CC(=O)N2CCN(Cc3ccccc3)CC2)c2ccccc2S1(=O)=O	/	/	/	/	/	12.8
Cc1ccc(-n2c(O)c(C=Nc3cc(C)on3)c3ccccc3c2=O)c(C)c1	34.1	66.7*	29.7	22.3	53.6	3.1
CCOC(=O)c1sc(=S)n(-c2ccccc2)c1SC	-0.8	12.2	6.9	2.3	2.2	-7.1
COCCCN1C(=O)[C@H](CC(=O)NCc2ccccc2)[C@]2(C(=O)OC)CCCCC=C12	/	/	/	/	/	2.0
CCCCCN1CCCCC(NC(=O)C(C)(C)C)C1=O (stereo unspecified)	/	/	/	/	/	19.0
CCSc1nnc(NC(=O)c2nc(S(=O)(=O)Cc3ccc(F)cc3)ncc2Cl)s1	16.8	4.0	95.8*	-4.7	-80.5	26.8
CCOC(=O)[C@@]12CCC3=C1N(CCC3)C(=O)[C@H](CC(=O)N1CCSCC1)C2	/	/	/	/	/	-6.4
COc1ccc(CCNC(=O)C2CCN(S(=O)(=O)c3cccc4nsnc34)CC2)cc1OC	4.0	3.9	16.4	1.9	-10.4	-7.2
Nc1cc2c(cc1Br)-c1c(C(=O)O)cccc1C2O (stereo unspecified)	17.1	-13.1	86.1*	-2.4	0.7	15.1
Clc1ccccc1-c1nnc2sc(CCc3ccccc3)nn12	-2.1	1.5	-4.2	11.6	3.4	-0.3
O=C(c1ccncc1F)N1CCC(n2nnc3ncccc32)CC1	/	/	/	/	/	10.0
c1ccc(CCCCN2C(Nc3ccccc3)=NC[C@@H]2Cc2ccccc2)cc1	23.0	8.4	4.2	9.4	8.8	15.6
COc1ccc(/C=C/C(Cc2cccc(C(C)=O)c2)c2ccc(C)cc2)cc1 (stereo unspecified)	/	/	/	/	/	-1.7
Cc1ccc2c(C)nc(Nc3nc(CSc4nc5ccccc5[nH]4)cc(=O)[nH]3)nc2c1	22.6	65.4*	73.7	8.1	51.9	-31.7
O=C(OC12CCCN(C1)/C(=C/c1cccc(Cl)c1)C2)c1ccc(F)cc1 (stereo unspecified)	/	/	/	/	/	-2.8
SMILES	Gli-Sufu antag	NCOA3 inh	Shn3 inh set2	NR5A2 inv ag	NCOA1 inh	NCOA2 inhibitor
CC(=O)Nc1ccccc1OCC(=O)c1cc(C)n(Cc2cccs2)c1C	79.4*	28.2	73.6	63.0	26.8	7.8
CS/C(=C\[N+](=O)[O-])Nc1ccc(OC(F)(F)F)cc1	-16.9	24.4	0.3	79.7*	20.8	22.3
Fc1ccc(NCc2nnc(SCc3ccccc3)o2)cc1	-1.2	2.9	5.1	12.6	-27.0	-14.8
CCCC(=O)NC(c1ccccc1)c1ccc2cccnc2c1O (stereo unspecified)	-10.8	25.9	93.3*	11.1	19.2	33.9
Cc1ccc(/C(O)=C/C(=O)C(=O)NNC(=O)C(O)(c2ccccc2)c2ccccc2)cc1	-2.3	0.4	-1.4	14.2	0.1	-17.1
CCNC(=S)NNC(=O)CSc1nnc(-c2ccccc2)n1-c1ccc(Cl)cc1	/	/	/	/	/	19.7
COCCCNC(=O)C[C@H]1C[C@@]2(C(=O)OC)C(=C[C@H](COCc3ccccc3)O[C@@H]2C)N(Cc2ccccc2)C1=O	/	/	/	/	/	6.1
O=C(O)CCCC(=O)Nc1ccc(C(=O)NCc2cccnc2)cc1	-0.3	-5.7	-15.6	7.1	-3.8	8.2
CC[n+]1ccc(/C=C2\Sc3ccccc3N2CCCS(=O)(=O)[O-])c2ccccc21	-2.1	5.5	67.2	-4.0	-79.2	-0.7
